Assay results published in PubChem BioAssay (NCATS).
Records with an inconclusive call do not appear. A call without a number means that no potency is given here. Calls of active or inactive are those of the source. Calls follow the shape of the dose curve; as a rule, active = well fitted cell-killing curve with a large enough effect; inconclusive = small, poorly fitted or top-dose-only effect; inactive = flat fitted curve, though single readings scatter.

Test: Cell Viability - LYMP2-013 (AID 970); also: nearly all actives have a fitted effect of over 55% in size
Settings: LYMP2-013 lymphoblastoid cells viability; series mostly up to 92.2 µM
Description: NIH Chemical Genomics Center [NCGC]
NIH Molecular Libraries Screening Centers Network [MLSCN]
National Institutes of Environmental Health Sciences [NIEHS]
National Toxicology Program [NTP]
We have developed a 1536-well cell-based assay for quantitative high throughput screening (qHTS) against a number of cell lines to determine in vitro cytotoxicity of small molecules. This particular assay uses a human lymphoblastoid cell line (LYMP2-013) purchased from Coriell Institute for Medical Research.
NCGC Assay Protocol Summary:
The CellTiter-Glo luminescent cell viability assay (Promega) is a homogeneous method to measure the number of viable cells in culture. The end point readout of this assay is based on quantitation of intracellular ATP, an indicator of metabolic activity, using the luciferase reaction. Luciferase catalyzes the oxidation of beetle Luciferin to oxyluciferin and light in the presence of ATP. The luminescent signal is proportional to amount of ATP present.
Using the CellTiter-Glo luminescent cell viability assay, the amount of cellular ATP was measured in the lymphoblastoid cell line with complete culture medium following compound treatment for 24 hours. The assay was performed in opaque white Kalypsys 1536-well plates. In the screen, tetraoctylammonium bromide was used as positive control. Library compounds were measured for their ability to cause acute toxicity in the cell line, as reflected by a decrease in intracellular ATP levels, in a concentration-dependent manner. […] AC50 values were determined from concentration-response data modeled with the standard Hill equation.
qHTS protocol for CellTiter Glo lymphoblastoid cellular assay
[Step] [Parameter] [Value] [Description]
1. Reagent; 5 uL; 2500 lymphoblastoid cells/well
2. Time; 5 hr; 37 C incubation
4. Controls; 23 nL; Tetraoctylammonium bromide 6.4pM to 92 uM
5. Time; 24 hr; 37 C incubation
6. Reagent; 5 uL; CellTiter Glo reagent
7. Time; 30 min; Room Temperature
8. Detection; Luminescence; Viewlux plate reader
Keywords: cell viability, cytotoxicity, lymphoblastoid cell line, luminescence, NTPHTS, NTPHTS_NCGC, NIEHS, DSSTox, MLSMR, MLSCN, NIH Roadmap, qHTS, NCGC
Potency is read from the fitted curve at half-maximal effect.

SMILES	Potency
CCc1cc(C(N)=S)ccn1	inactive
C[C@]12C=CC(=O)C=C1CC[C@@H]1[C@@H]2C(=O)C[C@@]2(C)[C@H]1CC[C@]2(O)C(=O)CO	inactive
CN(C)c1ccc(C(=C2C=CC(=[N+](C)C)C=C2)c2ccc(N(C)C)cc2)cc1	3.98 µM (active)
NNC(=O)c1ccncc1	inactive
Cc1ncc([N+](=O)[O-])n1CCO	inactive
O=C(N[C@H](CO)[C@H](O)c1ccc([N+](=O)[O-])cc1)C(Cl)Cl	inactive
CC[C@H](C)C(=O)O[C@H]1C[C@@H](C)C=C2C=C[C@H](C)[C@H](CC[C@@H]3C[C@@H](O)CC(=O)O3)[C@H]21	inactive
Cc1noc(NS(=O)(=O)c2ccc(N)cc2)c1C	inactive
Cc1nnc(NS(=O)(=O)c2ccc(N)cc2)s1	inactive
Cc1ccnc2c1NC(=O)c1cccnc1N2C1CC1	inactive
Cc1cc(NS(=O)(=O)c2ccc(N)cc2)no1	inactive
NC(N)=NC(N)=NCCc1ccccc1	inactive
CC1=NN(c2ccccc2)C(=O)C1	inactive
O=C(O)c1cc(=O)[nH]c(=O)[nH]1	inactive
